Experimental findings from PubChem BioAssay (EPA / NIEHS) are described below.

Broadly, the AC50 is the concentration at which the activity in the assay is half-maximal.

Read-out in assay [1]: Intercellular Adhesion Molecule 1 (ICAM1), ICAM1 (gene 3383)
Description: BSK_hDFCGF_ICAM1: BioMAP Diversity Plus: hDFCGF Assay for Intercellular Adhesion Molecule 1 (ICAM1) Biomarker Activity (AID 2284287). The settings on record: primary human foreskin fibroblasts. In a few lines: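 ICAM-1 ELISA readout 24 h after dosing, DMSO as baseline, in human dermal foreskin fibroblast cultures. Cytotoxicity checked in parallel wells by SRB staining (0.1% SRB, 10% TCA fixation, 560 nm).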

Read-out in another assay: CD40, CD40 (gene 958)
Nature of the assay: BSK_IMphg_CD40: BioMAP Diversity Plus: IMphg Assay for CD40 Biomarker Activity (AID 2284288). The settings on record: primary human endothelial cells with macrophages. In a few lines:
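ELISA read-out of cell-surface CD40 at 24 h in human venular endothelial cell/macrophage co-cultures. Activity fitted in the positive direction against DMSO; parallel SRB staining (560 nm) gauges overt cytotoxicity.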

Read-out in assay [2]: TIMP metallopeptidase inhibitor 2 (TIMP2), TIMP2 (gene 7077)
Description: BSK_hDFCGF_TIMP2: BioMAP Diversity Plus: hDFCGF Assay for TIMP metallopeptidase inhibitor 2 (TIMP2) Biomarker Activity (AID 2284289). The settings on record: primary human foreskin fibroblasts. In a few lines: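 Primary human foreskin fibroblasts in the hDFCGF system, dosed for 24 h; TIMP-2 level measured by ELISA, fitted in the positive direction against DMSO; cytotoxicity checked in parallel by sulforhodamine B total protein staining.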

Read-out in assay [3]: Interleukin-1 alpha (IL1a), IL1A (gene 3552)
Description: BSK_IMphg_IL1a: BioMAP Diversity Plus: IMphg Assay for Interleukin-1 alpha (IL1a) Biomarker Activity (AID 2284290). The settings on record: primary human endothelial cells with macrophages. In a few lines:
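IL-1α is quantified by ELISA at 24 h in the endothelial/macrophage IMphg co-culture, with gain of signal fitted relative to DMSO. Parallel SRB total-protein staining flags overt toxicity.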

Read-out in assay [4]: E-selectin (Homo sapiens) (UniProt P16581)
Description: BSK_IMphg_ESelectin: BioMAP Diversity Plus: IMphg Assay for Eselectin Biomarker Activity (AID 2284291). The settings on record: primary human endothelial cells with macrophages. A digest of the protocol:
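Analysed against DMSO baseline in the positive fitting direction, this endpoint is an ELISA read of E-selectin. It comes from human venular endothelial cells co-cultured with macrophages, sampled 24 h post-dose.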

The nature of assay [5]: BSK_IMphg_SRB: Viability Assessment in the BioMAP Diversity Plus: IMphg Assay (AID 2284292).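 Also: measured one day after compound addition.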 The following applies: primary human endothelial cells with macrophages. In a few lines:
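SRB viability endpoint: cultures of human endothelial cells plus macrophages fixed with 10% TCA, stained with 0.1% SRB, read at 560 nm 24 h post-dosing. Only gain-of-signal fitted, relative to DMSO.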

Read-out in assay [6]: Macrophage colony-stimulating factor (MCSF), CSF1 (gene 1435)
Nature of the assay: BSK_IMphg_MCSF: BioMAP Diversity Plus: IMphg Assay for Macrophage colony-stimulating factor (MCSF) Biomarker Activity (AID 2284293). The following applies: primary human endothelial cells with macrophages. A digest of the protocol: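 M-CSF was measured by ELISA in human venular endothelial cell/macrophage co-cultures dosed for 24 hours. Sulforhodamine B staining of parallel cultures assessed cytotoxicity; data fitted against DMSO baseline.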

Read-out in assay [7]: Interleukin-10 (IL10), IL10 (gene 3586)
Description: BSK_IMphg_IL10: BioMAP Diversity Plus: IMphg Assay for Interleukin-10 (IL10) Biomarker Activity (AID 2284294). The following applies: primary human endothelial cells with macrophages. A digest of the protocol: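 IL-10 read by ELISA after 24 h chemical exposure of primary human venular endothelial cell/macrophage cocultures, with DMSO as baseline. Parallel SRB staining (560 nm) gauged overt cytotoxicity.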

A short description of assay [8]: BSK_IMphg_SRB.Mphg: Macrophage Viability Assessment in the BioMAP Diversity Plus: IMphg Assay (AID 2284295). The following applies: primary human endothelial cells with macrophages. A digest of the protocol:
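Cytotoxicity read-out: parallel cultures fixed with 10% TCA, stained with 0.1% sulforhodamine B, read at 560 nm. System combines venular endothelium and macrophages; sampled 24 h post-dosing, fitted positively relative to DMSO control.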

Read-out in assay [9]: Thrombomodulin, THBD (gene 7056)
Description: BSK_LPS_Thrombomodulin: BioMAP Diversity Plus: LPS Assay for Thrombomodulin Biomarker Activity (AID 2284296). The following applies: primary human HUVEC with PBMC. In a few lines:
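Thrombomodulin on the surface of LPS-activated endothelial/PBMC co-cultures was quantified by ELISA at 24 hours post-dosing, with DMSO as baseline. Parallel SRB total-protein staining flagged overt cytotoxicity.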

Each structure is given as a SMILES string. Several values for one entry are separate records, joined by “and”; a condition that tells them apart may be missing. Identical values can stand only once. A structure can be active in one record and inactive in another. Activity calls are given as the source filed them. The calls were made as follows: active = hit-call score of the fitted dose curve at least 0.9, where 1 is the maximum; inactive = score below 0.9.

E-selectin (Homo sapiens), sequence (P16581 whole entry, looked up): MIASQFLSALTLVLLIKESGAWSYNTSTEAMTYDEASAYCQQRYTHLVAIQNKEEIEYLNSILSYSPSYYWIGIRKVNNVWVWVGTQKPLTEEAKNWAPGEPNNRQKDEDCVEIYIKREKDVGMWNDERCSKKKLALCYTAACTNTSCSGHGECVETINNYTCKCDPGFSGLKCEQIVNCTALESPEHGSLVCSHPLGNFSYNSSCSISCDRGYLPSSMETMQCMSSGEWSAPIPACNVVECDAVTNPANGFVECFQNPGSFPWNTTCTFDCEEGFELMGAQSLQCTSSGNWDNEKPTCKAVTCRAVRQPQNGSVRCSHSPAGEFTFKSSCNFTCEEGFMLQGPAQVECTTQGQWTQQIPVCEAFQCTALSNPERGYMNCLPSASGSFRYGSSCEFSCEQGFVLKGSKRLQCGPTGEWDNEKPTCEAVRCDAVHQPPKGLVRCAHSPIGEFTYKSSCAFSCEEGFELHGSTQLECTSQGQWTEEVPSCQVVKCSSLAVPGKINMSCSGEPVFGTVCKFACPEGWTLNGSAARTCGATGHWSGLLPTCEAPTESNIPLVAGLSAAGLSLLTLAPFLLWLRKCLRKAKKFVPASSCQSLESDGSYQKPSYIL

Consider `O=P(O)(O)OCCC(F)(F)C(F)(F)C(F)(F)C(F)(F)C(F)(F)C(F)(F)F`, for which the outcome in assay [1] was “inactive”; in the assay with CD40, CD40 (gene 958), “inactive”; in [2], “inactive”; in [3], “inactive”; in assay [4], “inactive”; in assay [5], “inactive”. Also, the result in assay [6], in assay [7], in assay [8] and in [9] was inactive. Further, in [4], the AC50 is 5.46 µM (active).
Take `C=CC(=O)OCC(F)(F)C(F)(F)C(F)(F)C(F)(F)C(F)(F)C(F)(F)C(F)(F)F`: the outcome in assay [1] is “inactive”; in the assay with CD40, CD40 (gene 958), “inactive”; in assay [2], “inactive”; in assay [3] it was “inactive”; in [4], “inactive”; in assay [5] it was “inactive”. For the same compound, the result in assay [6], in assay [7], in assay [8] and in assay [9] was inactive. Further, the half-maximal activity concentration (AC50) in the assay with CD40, CD40 (gene 958) was 6.54 µM (active).
With `FC(F)(Br)C(F)(F)C(F)(F)C(F)(F)C(F)(F)C(F)(F)Br`, the outcome in [1] is “inactive”; with CD40, CD40 (gene 958), “inactive”; in assay [2], “inactive”; in assay [3] it was “inactive”; in assay [4] it was “inactive”; in [5] it was “inactive”. Further, the result in assay [6], in assay [7], in [8] and in [9] was inactive.
Turning to `CCO[Si](CCC(F)(F)C(F)(F)C(F)(F)C(F)(F)C(F)(F)C(F)(F)F)(OCC)OCC`, the outcome in assay [1] was “inactive”; with CD40, CD40 (gene 958) it was “inactive”; in [2], “inactive”; in [3], “inactive”; in assay [4], “inactive”; in [5] it was “inactive”. Further, the result in [6], in [7], in assay [8] and in assay [9] was inactive.
As for `O=C(CC(=O)C(F)(F)C(F)(F)F)C(F)(F)F`, the outcome in assay [1] was “inactive”; with CD40, CD40 (gene 958), “inactive”; in [2], “inactive”; in [3] it was “inactive”; in assay [4], “inactive”; in [5], “inactive”. The outcome in assay [6], in assay [7], in [8] and in [9] was inactive.
With `FC(F)(F)C(F)(F)C(F)(F)C(F)(F)C(F)(F)C(F)(F)CCS`, the outcome is “inactive” in [1]; “inactive” with CD40, CD40 (gene 958); “inactive” in [2]; “inactive” in assay [3]; “inactive” in assay [4]; “inactive” in [5]. Moreover, the outcome in [6], in [7], in assay [8] and in assay [9] was inactive. In addition, the values for the AC50 in assay [7] and in assay [8] were 2.49 µM (active) and 2.57 µM (active), respectively.
On to `C=C(C)C(=O)OCCC(F)(F)C(F)(F)C(F)(F)C(F)(F)C(F)(C(F)(F)F)C(F)(F)F`, for which the outcome in assay [1] was “inactive”; in the assay with CD40, CD40 (gene 958), “inactive”; in assay [2], “inactive”; in assay [3] it was “inactive”; in [4], “inactive”; in [5], “inactive”. Besides, the outcome in assay [6], in [7], in assay [8] and in assay [9] was inactive.
For the compound `O=C(O)C(F)(F)C(F)(F)OC(F)(F)F`, the outcome in assay [1] is “inactive”; with CD40, CD40 (gene 958), “inactive”; in [2], “inactive”; in assay [3], “inactive”; in assay [4] it was “inactive”; in assay [5] it was “inactive”. Also, the outcome in [6], in assay [7], in [8] and in assay [9] was inactive.
As for `O=S(=O)(OCC(F)F)C(F)(F)F`, the outcome is “inactive” in assay [1]; “inactive” with CD40, CD40 (gene 958); “inactive” in assay [2]; “inactive” in assay [3]; “inactive” in [4]; “inactive” in [5]. The outcome in [6], in assay [7], in [8] and in assay [9] was inactive. In addition, the AC50 in assay [8] is 0.221 µM (active).
On to `FC(F)(I)C(F)(F)C(F)(F)C(F)(F)I`, for which the AC50 in assay [1] was 49.8 µM (active) and 46 µM (active) and 53.4 µM (active); in assay [2], 46 µM (active); in [6], 30 µM (active) and 19.6 µM (active); in assay [7] it was 30 µM (active); in [8] it was 47.8 µM (active) and 45.9 µM (active); in assay [9], 45.8 µM (active). The outcome with CD40, CD40 (gene 958) was “inactive”; in [2], “inactive”; in assay [3], “inactive”; in [4], “inactive”; in assay [5] it was “inactive”; in assay [6] it was “inactive”. Also, the result in assay [7], in assay [8] and in assay [9] was inactive.
In the case of `FC(F)(F)C(F)(F)C(F)(F)C(F)(F)C(F)(F)C(F)(F)C(F)(F)C(F)(F)CCS`, the outcome was “inactive” in [1]; “inactive” in the assay with CD40, CD40 (gene 958); “inactive” in assay [2]; “inactive” in assay [3]; “inactive” in assay [4]; “inactive” in assay [5]. The result in assay [6], in assay [7], in assay [8] and in assay [9] was inactive. Moreover, the AC50 in assay [2] was 0.0245 µM (active).
On to `OCCCC(F)(F)C(F)(F)C(F)(F)F`, for which the outcome in [1] is “inactive”; in the assay with CD40, CD40 (gene 958), “inactive”; in [2], “inactive”; in [3], “inactive”; in assay [4] it was “inactive”; in [5] it was “inactive”. Further, the outcome in [6], in assay [7], in assay [8] and in assay [9] was inactive.
As to `O=C(Cl)C(F)(F)C(F)(F)C(F)(F)C(F)(F)C(F)(F)C(F)(F)C(F)(F)C(F)(F)F`, the AC50 is 16.5 µM (active) and 19.9 µM (active) in [1]; 36.6 µM (active) with CD40, CD40 (gene 958); 1.59 µM (active) in assay [2]; 40.2 µM (active) in [4]; 54.8 µM (active) and 40 µM (active) and 47.8 µM (active) in assay [5]; 51.8 µM (active) and 44.2 µM (active) in [7]. The AC50 in assay [9] was 40.9 µM (active) and 21.5 µM (active). In addition, the outcome in [1] is “inactive”; in the assay with CD40, CD40 (gene 958), “inactive”; in assay [2] it was “inactive”; in [3] it was “inactive”; in assay [4], “inactive”; in assay [6], “inactive”. In addition, the outcome in assay [7], in assay [8] and in assay [9] was inactive.
